# Bioassay records (PubChem BioAssay)
# Pf growth 48h: Primary qHTS for delayed death inhibitors of the malarial parasite plastid, 48 hour incubation | P. falciparum luciferase growth in erythrocytes, 48 h | Potency, µM (series often up to 28.7 µM), for inactives: at the highest dose activity change, negative = inhibition, actives largely listed as inhibitors | 310,000 tested, 5.9% active | AID 504832, 2011
#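 Growth was read as firefly luciferase luminescence after a 48 h, 37 C, 5% CO2 exposure of compounds to reporter-bearing P. falciparum cultures (0.1% parasitemia, 2% hematocrit final) in Albumax-supplemented RPMI 1640.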
# Pf growth 96h: Primary qHTS for delayed death inhibitors of the malarial parasite plastid, 96 hour incubation | P. falciparum luciferase reporter growth, 96 h | Potency, µM (highest dose often 28.7 µM), inactives show top-dose activity change, negative = inhibition, actives largely listed as inhibitors | 320,000 tested, 6.9% active | AID 504834, 2011
#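 Delayed-death screen, second-generation endpoint: infected erythrocytes, 2% hematocrit, 0.05% parasitemia final; 96 hours at 37 C, 5% CO2; luciferase detection reagent; luminescence decrease equals reduced growth.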
# AMA1-RON2 inh: qHTS for Inhibitors of AMA1-RON; Towards Development of Antimalarial Drug Lead: Primary Screen. Plasmodium falciparum AMA1 (3D7) - RON2 peptide interaction. AlphaScreen AMA1-biotinylated RON2 peptide binding. Potency, µM (doses to about 58.2 µM), for inactives: at the top dose activity change, negative = inhibition, usual class: inhibitors. 360,000 tested, 0.2% active. AID 720542, 2013;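 further: 0% = vehicle wells and -100% = peptide control; nearly all actives have a fitted effect of over 45% in size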
#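 AMA1 (3D7) with his tag at 25 nM final met compounds first, then biotinylated RON2 peptide at 25 nM; detection used donor plus acceptor beads, 10 µg/mL apiece, read by AlphaScreen after 30 min at room temperature.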
# VACV Venus inh: qHTS for Stage-Specific Inhibitors of Vaccinia Orthopoxvirus: Venus Reporter Primary qHTS; Vaccinia virus Venus reporter expression, fluorescence; Potency, µM (titrated, usually from 36.5 µM), for inactives: at the highest dose activity change, negative = inhibition, most hits filed as inhibitors; 330,000 tested, 0.46% active; calls by dose curve; tested in A549 cells; further: nearly all actives have a fitted effect of over 30% in size
# VACV mCherry inh: qHTS for Stage-Specific Inhibitors of Vaccinia Orthopoxvirus: mCherry Reporter Primary qHTS; Vaccinia virus mCherry reporter infection, fluorescence; 310,000 tested, 0.63% active; Potency, µM (series often up to 36.5 µM), inactives show at the highest dose activity change, negative = inhibition, most hits filed as inhibitors; AID 720579, 2013; calls by dose curve; tested in A549 cells; further: nearly all actives have a fitted effect of over 35% in size
# * marks the source's active call; other numbers are inactive results; i = inactive; ? = inconclusive; . = no result shown; [ ] = another dose, or the depositor's remark. The list is not random: actives were taken first. Their share in the collection is about 8.7%. Unless noted, the call rests on the fitted dose curve; in most records, active means well fitted curve in the direction sought with a large enough effect; inconclusive means small, poorly fitted or top-dose-only effect, or another doubt; inactive means no such curve, though single readings can be large; an effect the other way counts as inactive or inconclusive. Unless noted, on the % scale 0 is the no-effect control and ±100 the full control effect; potency means the concentration at half of the fitted maximal effect.
SMILES,Pf growth 48h,Pf growth 96h,AMA1-RON2 inh,VACV Venus inh,VACV mCherry inh
COc1cccc(N/C(SCc2ccccc2C)=C(/C#N)C(=O)NCc2cccs2)c1,?,2.08µM*,0.2%,-15.2%,-17.3%
Cc1cccc(C)c1NC(=O)C1(N(Cc2ccco2)C(=O)Cn2nnnc2N)CCCCC1,6.0%,6.57µM*,2.4%,-13.4%,i
CCn1nc(C)c(CN2Cc3ccccc3OC(c3ccccc3OC)C2)c1C (configuration not stated),.,.,.,-4.7%,-12.7%
COc1ccc(Cl)cc1NC(=O)c1ccc2c(c1)CCN2S(C)(=O)=O,.,.,.,-8.3%,-10.8%
CCCCCC(=O)Nc1cccc(C2=NOC3(C2)C[C@@H](C(N)=O)N(C(=O)CC(c2ccccc2)c2ccccc2)C3)c1 (some centres not stated),-14.6%,?,-1.2%,12.6µM*,-36.7%
CCn1c(C)nc2cc(C(=O)N/N=C/c3cccc(O)c3O)ccc21,10.4µM*,?,2.7%,?,12.6µM*
Cc1cc(C)nc(NC(=NCCc2c[nH]c3ccc(Cl)cc23)NC(=O)c2ccccc2C)n1,.,.,.,-16.3%,-26.7%
Cc1ccc(C=C2C(=O)c3ccccc3C2=O)o1,?,?,-9.7%,-4.6%,i
Cc1ccc(S(=O)(=O)N2CCN(C(=O)Cc3ccc(S(=O)(=O)N4CCOCC4)s3)CC2)cc1,?,11.7µM*,-9.0%,.,.
Cc1ccc(NC2=C(N3CCOCC3)C(=O)c3ccccc3C2=O)cc1,2.08µM*,2.62µM*,23.8µM*,-28.0%,-10.9%
O=C(CSc1nc2[nH]ncc2c(=O)n1-c1ccccc1Cl)N1CCCC1,20.4%,1.2%,-2.3%,.,.
COc1cc(NC(=O)c2cc([N+](=O)[O-])ccc2NC(=O)CNC2CCCCC2C)cc(OC)c1 (configuration not stated),0.415µM*,35.7%,16.4%,-12.0%,-22.7%
Cc1cccc(CSCCNC(=O)CN(c2ccccc2)S(=O)(=O)N(C)C)c1,.,.,.,-12.8%,-9.3%
Cc1cccc(NC(=O)c2ccc(-n3cnc4cccnc43)cc2)c1C,.,.,.,-1.3%,-6.4%
COCCn1c(C)cc(O)c(C(c2ccc(OC)cc2)N2CCN(c3ccccc3)CC2)c1=O (configuration not stated),.,.,.,-8.3%,-12.8%
N#Cc1cc2c(=O)n3ccccc3nc2n(Cc2ccco2)c1=NC(=O)c1ccco1,?,11.7µM*,?,-7.5%,11.9%
O=C(O)c1cc([N+](=O)[O-])ccc1Nc1ccccc1,13.2%,10.4µM*,11.4%,-12.5%,i
COc1ccc(-c2cc(C(=O)NC(C)c3ccccc3)c3cc(C(C)C)ccc3n2)cc1 (configuration not stated),.,.,.,-20.1%,-23.8%
COc1ccc(Cl)cc1Nc1nc(-c2sc(NC(=O)c3ccccc3)nc2C)cs1,1.85µM*,2.94µM*,.,.,.
CCOc1ccccc1NC(=O)COc1cccnc1[N+](=O)[O-],.,.,-5.0%,-17.4%,-17.9%
Fc1ccc(NC(=S)Nc2ccc(F)c(Cl)c2)cc1Cl,.,?,21.4%,10µM*,?
Cc1cc(OC(C)C(=O)NCc2ccccn2)c2c(C)cc(=O)oc2c1 (configuration not stated),1.65µM*,3.7µM*,53.0%,.,.
O=C(NNC(=O)c1ccc(Cl)c(Cl)c1)c1ccncc1,.,.,68.1%,-17.2%[7.34 µM],-15.0%[7.34 µM]
Cc1c(C)c2cccnc2c2ncccc12,1.85µM*,?,-77.6%,.,.
Cc1ccc(CN2CCN(C3CCN(C(=O)Nc4ccccc4C(F)(F)F)CC3)C(=O)C2=O)cc1,.,.,.,-2.8%,-3.8%
SMILES,Pf growth 48h,Pf growth 96h,AMA1-RON2 inh,VACV Venus inh,VACV mCherry inh
Cc1ncc2c(c1CNC(=O)c1cncs1)CCN(C(=O)c1csc(-c3cccs3)n1)C2,.,.,.,10.6%,-4.5%
Cc1ccc(NS(=O)(=O)c2ccc3c(c2)N(C)C(=O)CC(=O)N3C)cc1Cl,.,.,.,-2.3%,-5.6%
O=C(CCCn1c(=O)c2sccc2n(Cc2cccc(Cl)c2)c1=O)NCc1ccc2c(c1)OCO2,.,.,.,-8.5%,-12.6%
COc1ccc(-c2nn(-c3ccccc3)cc2C(=O)NC(=S)Nc2cc(Cl)ccc2Cl)cc1,2.94µM*,5.22µM*,3.5%,.,.
COc1ccc(/C=C/C(=O)NCCSCc2ccco2)cc1,-4.9%,9.28µM*,26.0%,-3.7%,-14.8%
CCOC(=O)c1sc(NC(=O)Nc2ccccc2)cc1C,-55.3%,-106.8%,9.4%,12.6µM*,15.8µM*
COc1cccc(Nc2nc3cc(OC)ccc3cc2C#N)c1,-1.1%,5.22µM*,17.3%,-16.0%,-17.6%
CCCC(=O)N1c2ncnn2C2(CCCCC2)[C@@H]2CCCC[C@@H]21,.,.,.,-11.4%,-14.6%
O=C(Nc1ccncc1)c1ccc(F)cc1,.,5.22µM*,12.0%,-12.2%,i
Cc1cccc(C(=O)N2CCc3cc(CNC(=O)COc4ccc(Cl)cc4)ccc32)c1,.,.,.,-9.7%,i
COCCCNc1ncnc2c1cnn2-c1ccc(F)cc1,.,.,.,-19.1%[7.34 µM],-24.4%[7.34 µM]
CC1=Nc2cc(C(=O)NC(C)C)ccc2Sc2ccc(C)cc21,.,.,.,-20.7%[7.34 µM],-29.9%[7.34 µM]
CCOc1ccc(/C=C/c2cc[n+](C)c3ccccc23)cc1OCC,.,.,.,5.3%,11.2%
Cc1ccc2c(c1)c1c(c(=O)n(-c3ccccc3)c(=O)n1CC(=O)c1ccc(F)cc1)n2C,.,.,.,-19.9%,-11.9%
O=C(C[n+]1cc(-c2ccccc2)n2c1CCCCC2)c1ccc(Cl)cc1,1.47µM*,0.657µM*,-14.8%,-12.8%,i
Nc1nc(-c2ccccc2)c(-c2ccc([N+](=O)[O-])cc2)s1,-13.0%,-2.9%,-1.6%,?,22.4µM*
Cc1cccc2cc(CN(Cc3ccco3)C(=O)Nc3cccc(C#N)c3)c(Cl)nc12,9.28µM*,13.1µM*,-3.6%,-21.4%,-13.2%
Cc1ccc(NC(=O)c2ccc(F)cc2)nc1,-9.5%,5.22µM*,-2.9%,-3.1%,3.3%
Cc1ccc(Nc2nc(N)nc(N)c2S(=O)(=O)c2ccccc2)cc1,.,.,.,-17.1%,-24.4%
CCCCC(CC)C(=O)NCCCN1CCN(CCCNC(=O)C(CC)CCCC)CC1 (configuration not stated),5.86µM*,-1.9%,-2.1%,-28.1%,.
O=C(c1n[nH]c(=O)c2ccccc12)N1CCN(S(=O)(=O)c2ccccc2Cl)CC1,?,5.86µM*,1.8%,.,.
COc1ccc(-n2cc(CNCc3cccnc3)c(-c3cccc(F)c3)n2)cc1,13.1µM*,?,-20.5%,-19.9%,-22.4%
C#CCN(C[C@@H]1[C@@H](OC(=O)NCc2ccccc2F)[C@@H](OC(=O)NCc2ccccc2F)Cn2c(=O)ccc(=O)n21)S(=O)(=O)c1ccc(C)cc1,.,.,-11.9%,7.08µM*,?
CCN(c1ccc(NC(=O)COC(=O)/C=C/c2cccs2)cc1)C(C)C,56.8%,-5.5%,17.8µM*,14.7%,1.8%
